Data from PubChem BioAssay (NCATS).
Results filed as inconclusive are left out. Calls of active or inactive are those of the source. Unless noted, calls follow the shape of the dose curve; as a rule, active = well fitted curve in the direction sought with a large enough effect; inconclusive = small, poorly fitted or top-dose-only effect, or another doubt; inactive = no such curve, though single readings can be large; an effect the other way counts as inactive or inconclusive.

Assays:
[1] = qHTS assay for small molecule disruptors of the mitochondrial membrane potential - 1 hr assay (AID 651754; calls by dose curve; also: % is scaled to controls: 0 for no effect and ±100 for the full control effect; nearly all actives have a fitted effect of over 35% in size)
Procedure, shortened: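 HepG2 cells, attached overnight at 37C, were exposed to compound or DMSO vehicle for 1 hr at 37C, 5% CO2, then stained with Mito-MPS dye for 30 min. Red aggregate versus green monomer fluorescence reports membrane potential.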

[2] = qHTS assay for small molecule disruptors of the mitochondrial membrane potential - 5 hr assay (AID 651755; calls by dose curve; also: % is scaled to controls: 0 for no effect and ±100 for the full control effect; nearly all actives have a fitted effect of over 40% in size)
Procedure, shortened: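 HepG2 cells, attached overnight at 37C, were exposed to compound or DMSO for 5 hr at 37C, 5% CO2. Mito-MPS dye was then added for 30 min, and fluorescence read at 490/535 nm (monomers) and 540/590 nm (aggregates).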

[3] = biological target: Tumor necrosis factor (Homo sapiens) (UniProt P01375); experiment: qHTS assay to identify small molecules that stimulate Tumor Necrosis Factor-alpha (TNF-alpha) secretion (AID 651757; active = well fitted curve in the direction sought with a large enough effect in the signal ratio; the % refers to the signal ratio; also: 0% is about no effect)
Procedure, shortened: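 THP-1 cells were exposed to compounds for 17 hrs at 37 C, after which secreted TNF-alpha was measured by homogeneous HTRF (TR-FRET) using cryptate- and XL665-labeled anti-TNF-alpha antibodies, read after 3 hr at room temperature.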

[4] = qHTS assay for environmental chemicals that activate the Aryl hydrocarbon Receptor (AhR) signaling pathway (AID 651777); details: 1A2-DRE human hepatoma cells, luciferase, 24 h; activation: stronger effect = higher value; also: % of control where 0% means no effect; nearly all actives have a fitted effect of over 15% in size
Procedure, shortened: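 1A2-DRE human hepatoma reporter line; 1,200 cells/well; cmpd or DMSO 24 h, 37 C/5% CO2; One-Glo 30 min RT; luciferase lum.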

[5] = biological target: Peroxisome proliferator-activated receptor alpha (Homo sapiens) (UniProt Q07869); experiment: qHTS assay for small molecule agonists of the peroxisome proliferator-activated receptor alpha (PPARalpha) signaling pathway (AID 651778); details: PathHunter PPARalpha complementation, chemiluminescence, 6 h; stronger effect = higher value; also: % of control where 0% means no effect
Procedure, shortened: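 Cells plated at 2,000/well and held overnight at 37 C, 5% CO2, then compound added by pin tool for 6 hr; after PathHunter detection reagent and 60 min at room temperature, chemiluminescence from enzyme complementation was read.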

[6] = biological target: Nuclear receptor ROR-gamma (Homo sapiens) (UniProt P51449); experiment: qHTS assay for small molecule antagonists of the retinoid-related orphan receptor gamma (ROR-gamma) signaling pathway (AID 651802); also: series mostly up to about 92 µM; % is scaled to controls: 0 for no effect and ±100 for the full control effect; nearly all actives have a fitted effect of over 60% in size
Procedure, shortened: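 CHO cells carrying TET-inducible ROR-gamma and an ROR response element–luciferase reporter were exposed to compound, then induced with doxycycline. After 16hr at 37C, luminescence was read; lower signal indicates antagonism.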

[7] = qHTS assay for small molecule agonists of the antioxidant response element (ARE) signaling pathway measured by Nrf2-dependant transcriptional activity (AID 720636; active = well fitted curve in the direction sought with a large enough effect in the repeat runs; an effect the other way counts as inactive or inconclusive;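 also: HepG2 cells with an ARE-driven luciferase reporter; % of control where 0% means no effect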)
Procedure, shortened: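 Cells: ARE-luc HepG2 with Nrf2-responsive luciferase. Medium contained 1% dialyzed FBS. Compound exposure lasted 16 hr at 37 C and 5% CO2, followed by ONE-Glo luciferase detection.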

[8] = qHTS assay for small molecule antagonists of the retinoid-related orphan receptor gamma (ROR-gamma) signaling pathway - cell viability counter screen (AID 720652; active = well fitted curve in the direction sought with a large enough effect in the repeat runs; an effect the other way counts as inactive or inconclusive;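 also: series mostly up to about 92 µM; compound exposure lasted 16 hr before ATP read; % is scaled to controls: 0 for no effect and ±100 for the full control effect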)
Procedure, shortened: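 Counter screen in CHO cells carrying TET-inducible ROR-gamma and an ROR response element-luciferase reporter; cells plated 5 hr, compound pinned, doxycycline added, then 16 hr at 37 C. Viability read as intracellular ATP by CellTiter-Glo luminescence.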

[9] = qHTS assay for small molecule agonists of the antioxidant response element (ARE) signaling pathway measured by Nrf2-dependant transcriptional activity - cell viability counter screen (AID 720653; active = well fitted curve in the direction sought with a large enough effect in the repeat runs; an effect the other way counts as inactive or inconclusive; also: % is scaled to controls: 0 for no effect and ±100 for the full control effect); details: ARE-bla HepG2 viability, CellTiter-Glo ATP luminescence, 16 h; stronger effect = lower value
Procedure, shortened: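 ARE-bla HepG2 cells (2,000/well) rested 5 hrs at 37C/5% CO2, then exposed to compounds in DMSO for 16 hrs. Viability was read in the same wells as intracellular ATP by luminescence, 30 min at room temperature after reagent addition.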

[10] = qHTS assay for cell viability of HEK293 cells (AID 743288); details: ATP luminescence (CellTiter-Glo), 18 h, stronger effect = lower value; also: % is scaled to controls: 0 for no effect and ±100 for the full control effect; nearly all actives have a fitted effect of over 50% in size
Procedure, shortened: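 Parental HEK293 cells were seeded at 2,000 cells/well, rested at least 5 h at 37 C, then exposed to compounds in DMSO for 18 h at 37 C. Viability was read as ATP-dependent luciferase luminescence after 30 min at room temperature.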

[11] = qHTS assay for cell viability of the p53RE-bla HCT-116 cell line (AID 743292); also: % is scaled to controls: 0 for no effect and ±100 for the full control effect; nearly all actives have a fitted effect of over 55% in size
Procedure, shortened: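 HCT-116 p53RE-bla cells seeded 4,000/well; 5 h at 37 C; compound (DMSO) added; 16 h at 37 C; CellTiter-Glo added, 30 min RT; luminescence read.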

[12] = biological target: Nuclear receptor subfamily 1 group I member 2 (Rattus norvegicus) (UniProt Q9R1A7); experiment: qHTS assay for small molecule activators of the rat pregnane X receptor (rPXR) signaling pathway (AID 651751; call rule not given here; also: 0% is about no effect); details: rPXR reporter cells, luciferase (One-Glo), 24 h
[13] = qHTS assay for small molecule activators of the human pregnane X receptor (PXR) signaling pathway (AID 720659; call rule not given here; also: 0% is about no effect)

Nuclear receptor ROR-gamma (Homo sapiens), sequence (P51449 whole entry, looked up): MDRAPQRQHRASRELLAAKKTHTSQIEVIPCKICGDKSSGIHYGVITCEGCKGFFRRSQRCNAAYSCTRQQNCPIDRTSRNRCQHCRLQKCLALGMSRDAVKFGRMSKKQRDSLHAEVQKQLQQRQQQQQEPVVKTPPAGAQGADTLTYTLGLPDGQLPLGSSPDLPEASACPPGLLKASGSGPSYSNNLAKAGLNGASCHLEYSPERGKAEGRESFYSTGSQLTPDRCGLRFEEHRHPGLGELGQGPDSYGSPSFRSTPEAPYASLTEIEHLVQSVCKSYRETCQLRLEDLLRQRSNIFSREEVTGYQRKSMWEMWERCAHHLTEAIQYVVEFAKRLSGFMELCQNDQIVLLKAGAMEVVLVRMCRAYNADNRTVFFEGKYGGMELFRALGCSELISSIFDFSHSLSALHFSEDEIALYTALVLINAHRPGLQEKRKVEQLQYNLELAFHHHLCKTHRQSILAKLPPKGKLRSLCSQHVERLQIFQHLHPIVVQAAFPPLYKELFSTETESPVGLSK
Nuclear receptor subfamily 1 group I member 2 (Rattus norvegicus), sequence (Q9R1A7 whole entry, looked up): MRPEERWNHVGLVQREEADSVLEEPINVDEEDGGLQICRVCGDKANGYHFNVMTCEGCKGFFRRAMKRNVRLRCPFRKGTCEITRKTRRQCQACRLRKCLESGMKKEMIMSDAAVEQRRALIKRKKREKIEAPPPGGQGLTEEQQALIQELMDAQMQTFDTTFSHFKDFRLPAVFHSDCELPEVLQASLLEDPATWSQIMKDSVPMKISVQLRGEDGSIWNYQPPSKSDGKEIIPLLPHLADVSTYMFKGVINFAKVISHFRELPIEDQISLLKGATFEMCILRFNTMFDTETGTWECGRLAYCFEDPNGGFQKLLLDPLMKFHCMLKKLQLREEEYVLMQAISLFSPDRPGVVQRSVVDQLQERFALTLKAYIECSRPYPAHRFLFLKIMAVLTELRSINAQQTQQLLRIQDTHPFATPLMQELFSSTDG
Tumor necrosis factor (Homo sapiens), sequence (P01375 whole entry, looked up): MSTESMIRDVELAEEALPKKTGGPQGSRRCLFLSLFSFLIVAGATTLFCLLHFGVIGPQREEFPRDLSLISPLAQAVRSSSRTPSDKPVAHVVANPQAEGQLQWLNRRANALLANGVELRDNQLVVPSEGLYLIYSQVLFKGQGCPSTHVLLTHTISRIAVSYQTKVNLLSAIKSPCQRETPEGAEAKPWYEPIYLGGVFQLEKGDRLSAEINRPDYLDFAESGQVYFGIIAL
Peroxisome proliferator-activated receptor alpha (Homo sapiens), sequence (Q07869 whole entry, looked up): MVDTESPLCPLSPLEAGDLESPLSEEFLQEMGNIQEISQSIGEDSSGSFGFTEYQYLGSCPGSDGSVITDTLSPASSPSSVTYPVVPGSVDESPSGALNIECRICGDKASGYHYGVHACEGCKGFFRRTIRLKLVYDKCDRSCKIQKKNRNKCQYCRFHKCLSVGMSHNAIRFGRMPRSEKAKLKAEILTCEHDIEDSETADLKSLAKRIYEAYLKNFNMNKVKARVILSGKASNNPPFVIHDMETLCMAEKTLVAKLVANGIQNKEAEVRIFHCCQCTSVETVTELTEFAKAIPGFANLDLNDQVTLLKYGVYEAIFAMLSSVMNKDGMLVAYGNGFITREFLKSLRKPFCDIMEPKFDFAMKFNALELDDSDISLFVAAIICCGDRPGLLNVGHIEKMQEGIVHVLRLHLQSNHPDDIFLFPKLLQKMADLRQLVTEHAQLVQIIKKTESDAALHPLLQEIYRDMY

BrC(Br)C(Br)Br
inactive: Potency [1] | Potency [2] | Potency [3] | activation [4] -0.0804% | max response [5] 6.41% | Potency [6] | outcome [7] | Potency [8] | max response [9] 0.416% | max response [10] 6.64% | Potency [11] | max response [12] 0.617% | outcome [13]

O=[N+]([O-])c1ccccc1CCO
inactive: Potency [1] | Potency [2] | Potency [3] | activation [4] 0.213% | max response [5] -1.29% | Potency [6] | outcome [7] | Potency [8] | max response [9] -3.69% | max response [10] -3.96% | Potency [11] | max response [12] 5.68% | outcome [13]

COc1ccc(OC)cc1
inactive: Potency [1] | Potency [2] | Potency [3] | activation [4] 0.641% | max response [5] -4.92% | Potency [6] | outcome [7] | Potency [8] | max response [9] 4.82% | max response [10] -1.36% | Potency [11] | max response [12] 2.22% | outcome [13]

c1ccc2[nH]cnc2c1
inactive: Potency [1] | Potency [2] | Potency [3] | activation [4] 1.2% | max response [5] -1.28% | Potency [6] | outcome [7] | Potency [8] | max response [9] -6.28% | max response [10] 3.37% | Potency [11] | max response [12] 3.1% | outcome [13]

Nc1ccccc1S(=O)(=O)O
inactive: Potency [1] | Potency [2] | Potency [3] | activation [4] -0.162% | max response [5] -3.61% | Potency [6] | outcome [7] | Potency [8] | max response [9] -0.944% | max response [10] -1.86% | Potency [11] | max response [12] -0.431% | outcome [13]

CCCCCCC(=O)O
inactive: Potency [1] | Potency [2] | Potency [3] | activation [4] 0.903% | max response [5] 14.5% | Potency [6] | outcome [7] | Potency [8] | max response [9] -2.08% | max response [10] -7.36% | Potency [11] | max response [12] -2.97% | outcome [13]

CCCOCC(C)O (stereo not drawn)
inactive: Potency [1] | Potency [2] | Potency [3] | activation [4] 1.17% | max response [5] -5.25% | Potency [6] | outcome [7] | Potency [8] | max response [9] 8.24% | max response [10] 2.22% | Potency [11] | max response [12] -0.746% | outcome [13]

O=Cc1ccccc1Cl
inactive: Potency [1] | Potency [2] | Potency [3] | activation [4] -0.0176% | max response [5] -3.69% | Potency [6] | outcome [7] | Potency [8] | max response [9] -4.5% | max response [10] -11.9% | Potency [11] | max response [12] -0.844% | outcome [13]

CCOc1ccccc1N
inactive: Potency [1] | Potency [2] | Potency [3] | activation [4] -0.265% | max response [5] -0.0098% | Potency [6] | outcome [7] | Potency [8] | max response [9] 12.7% | max response [10] 0.362% | Potency [11] | max response [12] 2.86% | outcome [13]

CC(=O)CC(C)C
inactive: Potency [1] | Potency [2] | Potency [3] | activation [4] -0.041% | max response [5] -2.67% | Potency [6] | outcome [7] | Potency [8] | max response [9] 4.78% | max response [10] -6.25% | Potency [11] | max response [12] -2.17% | outcome [13]

CCC(C)(C)OC
inactive: Potency [1] | Potency [2] | Potency [3] | activation [4] 0.579% | max response [5] -8.98% | Potency [6] | outcome [7] | Potency [8] | max response [9] -14.5% | max response [10] -19.7% | Potency [11] | max response [12] -4.5% | outcome [13]

CC(C)c1ccccc1
inactive: Potency [1] | Potency [2] | Potency [3] | activation [4] -1.48% | max response [5] 3.38% | Potency [6] | outcome [7] | Potency [8] | max response [9] -7.17% | max response [10] -0.678% | Potency [11] | max response [12] -5.7% | outcome [13]

NC(=O)NC(N)=O
inactive: Potency [1] | Potency [2] | Potency [3] | activation [4] 2.56% | max response [5] -2.74% | Potency [6] | outcome [7] | Potency [8] | max response [9] -4.93% | max response [10] -4.97% | Potency [11] | max response [12] -0.329% | outcome [13]

C[C@@H]1CC2(OC[C@]3(C)O[C@H]23)O[C@H]2C[C@@]3(C)[C@@H]4CC[C@H]5C(C)(C)C(O[C@@H]6OC[C@@H](O)[C@H](O)[C@H]6O)CC[C@@]56C[C@@]46CC[C@]3(C)[C@@H]12 (stereo partly drawn)
inactive: Potency [1] | Potency [2] | Potency [3] | activation [4] -1.5% | max response [5] 0.712% | Potency [6] | outcome [7] | Potency [8] | max response [9] -3.07% | max response [10] -22.4% | Potency [11] | max response [12] 2.43% | outcome [13]

OC(CCl)CCl
inactive: Potency [1] | Potency [2] | Potency [3] | activation [4] 0.26% | max response [5] -0.528% | Potency [6] | outcome [7] | Potency [8] | max response [9] 16.1% | max response [10] 5.53% | Potency [11] | max response [12] 0.333% | outcome [13]

COc1ccc(N)c(C)c1
inactive: Potency [1] | Potency [2] | Potency [3] | activation [4] 1.75% | max response [5] -5.31% | Potency [6] | outcome [7] | Potency [8] | max response [9] -1.87% | max response [10] -3.7% | Potency [11] | max response [12] 7.59% | outcome [13]
